For 60 molecules, Potency and activity change, negative = inhibition results are on record in PubChem BioAssay AID624417 (National Center for Advancing Translational Sciences (NCATS), 2012).

About 6,400 (1.6%) of roughly 410,000 compounds were called active. Entries that show only a call come without a potency. Roughly 20% stayed inconclusive and do not appear here. The call rests on the fitted dose curve; in most records, active means well fitted inhibition curve with a large enough effect; inconclusive means small, poorly fitted or top-dose-only effect; inactive means no such curve, though single readings can be large or run the other way. The full list was thinned out, with actives kept by preference.
Potency means the concentration at half of the fitted maximal effect.

Glucagon-like peptide 1 receptor (Homo sapiens), sequence (P43220 whole entry, looked up): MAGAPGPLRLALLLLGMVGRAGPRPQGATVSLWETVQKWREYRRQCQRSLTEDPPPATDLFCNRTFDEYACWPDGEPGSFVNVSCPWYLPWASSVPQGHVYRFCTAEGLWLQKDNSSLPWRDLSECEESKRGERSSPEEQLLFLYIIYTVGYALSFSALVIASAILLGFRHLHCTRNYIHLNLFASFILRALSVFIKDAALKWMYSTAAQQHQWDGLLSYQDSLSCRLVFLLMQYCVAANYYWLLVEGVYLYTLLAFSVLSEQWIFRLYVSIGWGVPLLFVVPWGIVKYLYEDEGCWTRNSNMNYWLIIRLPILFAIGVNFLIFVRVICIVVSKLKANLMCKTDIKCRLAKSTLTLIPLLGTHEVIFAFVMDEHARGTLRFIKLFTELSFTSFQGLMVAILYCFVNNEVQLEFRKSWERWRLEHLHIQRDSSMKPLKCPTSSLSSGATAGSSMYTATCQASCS

This test concerns the target Glucagon-like peptide 1 receptor (Homo sapiens) (UniProt P43220). In words: qHTS of GLP-1 Receptor Inverse Agonists (Inhibition Mode). Further: nearly all actives have a fitted effect of over 55% in size. The note with it: HEK293 GLP-1R CRE-luciferase, luminescence, 24 h, GLP-1R form is constitutively active; series mostly up to 38.3 µM. An outline of the steps: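 Using stably transfected HEK293 (constitutively active GLP-1R, cAMP-luciferase reporter), compounds were incubated 24 hr and luciferase measured by luminescence.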
On the technique in general: In qHTS, concentration-response curves come from the screen itself.
For the molecule `COCCNc1ncnc2c1ncn2[C@H]1CN(Cc2ccc(OC)cc2)C[C@@H](CO)O1`, the Potency entry is “inactive”. Still for that read-out and setting: for `CCc1ccccc1OCC(=O)Nc1nnc(C2CC2)s1` the value was “inactive”; for `CC1(C(=O)Nc2cccnc2)Cc2c(-c3ccccc3)ccnc2O1` (stereo not given), “inactive”; for `CCCCNC(=O)C[C@@H]1C[C@@]2(C(=O)OC)CC(C)(C)CC=C2N(Cc2ccco2)C1=O`, “inactive”.

As to `CCc1ccc([C@@H]2CC(=O)[C@@H]3CN(S(=O)(=O)c4ccc(C)cc4)[C@H](c4ccc(Cl)cc4)C[C@@H]3N2S(=O)(=O)c2ccc(C)cc2)cc1`, the Potency entry was “inactive”. Regarding `CN(C)C(CNC(=O)c1cccc(S(=O)(=O)Nc2ccc(Br)cc2)c1)c1ccco1` (stereo not given), the Potency is 12.6 µM (active). `CCCCCCSc1ccc([C@@H]2[C@@H]3C(=O)N(CC)C(=O)[C@@H]3[C@]3(C(=O)OC)CCCCN23)cc1OC`: the Potency was 11.2 µM (active). For the molecule `CCn1c(SCC(=O)NC2CCCC2)nnc1-c1ccoc1C`, the Potency result was “inactive”. Consider `O=C1OCCOC2CCCc3oc(-c4ccccc4)c1c32` (stereo not given), for which the Potency result was “inactive”.

Regarding `CSc1ncccc1C(=O)NCC(c1ccco1)N1CCCCC1` (stereo not given), the Potency result was “inactive”.

As to `O=S(=O)(Cc1ccccc1)c1nc2ccccc2n1Cc1ccccn1`, the activity change, negative = inhibition is 0.0124% [at 7.66 µM] (inactive).

With `CNc1cncc(-c2cccc(C(=O)N3CCOCC3)c2)n1`, the Potency entry was “inactive”. The same measure, in the same setting: for `O=C(N/N=C/c1ccc(OCc2ccccc2)cc1)c1ccc(O)cc1` the value was 2.82 µM (active); for `Cc1ccc2cccc(NC(=O)c3ccc(OC(C)C)cc3)c2n1`, “inactive”. Same read-out and setting: for `O=C1NC[C@H](CCCCN2C[C@H](Cc3ccc(O)cc3)N(CCc3ccccc3)C(=O)C2=O)N(CCc2ccccc2)C1=O` the value was “inactive”; for `CCCNC(=O)C1(C)CCCN(Cc2c(C)nn(-c3ccccc3)c2C)C1` (stereo not given), “inactive”. Consider `CC(C)c1ccc(CC(=O)N2CCC2(C)C(=O)NS(=O)(=O)c2ccc(C(C)(C)C)cc2)cc1` (stereo not given), for which the Potency result was “inactive”. The same measure, in the same setting: for `O=C(CSc1ncn[nH]1)Nc1nc2c(F)c(F)c(F)cc2s1` the value was “inactive”; for `O=C(NNC(=O)C1CCC1)c1ccccc1`, “inactive”. Consider `COc1ccc(-c2cn3ccc(C)cc3n2)cc1`, for which the Potency is 6.31 µM (active). Same read-out and setting: for `COc1ccc(N2CCN(CCNC(=O)c3nnc(Cc4c(F)cccc4Cl)o3)CC2)cc1` the value was “inactive”; for `CN1OC[C@@H]2CN(C(=O)C(C)(C)C)[C@H](c3ccc(-n4ccnc4)cc3)C[C@@H]21`, “inactive”; for `Cc1ccc(CCNC(=O)CN2C(=O)CSc3ccc(S(=O)(=O)N4CCOCC4)cc32)cc1`, “inactive”. On the same count and under the same terms, for `CCN(CC)CCN(C(=O)c1ccc2c(c1)CCCC2)c1nc2c(OC)cccc2s1` the value was 11.2 µM (active); for `COCCNC(=O)C1C(=O)Nc2ccccc2C(=O)N1c1ccc2c(c1)OCCO2` (stereo not given), “inactive”; for `CCc1nc2ccc(C(=O)NCCNC(C)=O)cn2c1N(CC)Cc1cccc(Br)c1`, “inactive”. For the molecule `CN(C)CCN1CCN(c2cc(-c3cccc(Cl)c3)nc3ccnn23)CC1`, the Potency entry was “inactive”. On the same count and under the same terms, for `CCCCN1CC(N2CCN(Cc3cccc(C)c3)CC2)CS1(=O)=O` (stereo not given) the value was “inactive”.

Consider `CCc1nnc(NC(=O)c2ccco2)s1`, for which the Potency result is “inactive”. The same measure, in the same setting: for `N#CCSc1nc2ccc(N3CCOCC3)cc2c(=O)n1CCc1ccccc1` the value was “inactive”. For the molecule `COc1cccc(NC(=O)C2CCCN2C(=O)OCc2ccccc2)c1` (stereo not given), the Potency result is “inactive”.

Turning to `CC1(C(=O)O)CCN1C(=O)/C=C/c1ccccc1` (stereo not given), the Potency result is “inactive”. Same read-out and setting: for `CCCNC(=O)c1cc(C2CCCN(C(=O)c3ccc4c(c3)CCO4)C2)on1` (stereo not given) the value was “inactive”; for `CCc1ccccc1NC(=O)NCCN1CCCCC1`, “inactive”.

Consider `COc1ccccc1-c1sc2ccccc2c1-c1ccc(Br)nc1`, for which the Potency was 10 µM (active). Consider `O=[N+]([O-])c1ccc(CN2CC(N3CC=CC3)CS2(=O)=O)cc1` (stereo not given), for which the Potency entry was “inactive”.

`C=C1C(=O)OC2C1CCC(C)=CCCC1(C)OC21` (stereo not given): the Potency result was “inactive”. On the same count and under the same terms, for `CC1(C(=O)Nc2ccc3c(c2)OCCO3)CSCC(=O)N1CCOc1ccccc1` (stereo not given) the value was “inactive”. The same measure, in the same setting: for `CCNC(=O)C1(C)CCN(C(=O)c2ccccc2)C1` (stereo not given) the value was “inactive”; for `Oc1cccc(/C=N/Nc2ccc(Cl)nn2)c1O`, 1.12 µM (active). Still for that read-out and setting: for `COc1cccc(CC(=O)Nc2ccc(-c3csc(C)n3)cc2)c1` the value was “inactive”.

On to `CCCNC(=O)C1(C)CCN(C(=O)c2ccc(F)cc2Cl)C1` (stereo not given), for which the Potency entry was “inactive”. On the same count and under the same terms, for `Cc1cc(-c2ccccc2)n2nc(C)c(-c3ccccc3)c2n1` the value was “inactive”; for `COc1ncnc2c1ncn2CCCNCCN1CCOCC1`, “inactive”. Still for that read-out and setting: for `CN(C)C(CNC(=O)c1cccc(S(=O)(=O)N2CCc3ccccc3C2)c1)c1ccccc1` (stereo not given) the value was “inactive”. Consider `NC(=O)c1ccc(NC(=O)COC(=O)C(Cc2ccccc2)NC(=O)c2ccccc2)cc1` (stereo not given), for which the Potency entry was “inactive”. Regarding `COc1ccccc1CNC(=O)Cn1cc2c(n1)CCCC2`, the Potency entry is “inactive”. The same measure, in the same setting: for `COc1ccc(NC(=O)CCCOc2ccc(C(C)=O)cc2)cc1S(=O)(=O)N1CCCCC1` the value was “inactive”. On to `Cc1noc(C)c1C(=O)N1CCC1(C)C(=O)NS(=O)(=O)c1ccc(C#N)cc1` (stereo not given), for which the Potency entry is “inactive”. Same read-out and setting: for `Cc1ccc(C(C)C)cc1OCCN1CCCC1` the value was “inactive”. For the molecule `COC(=O)c1ccc(CN2C(=O)C(Cc3ccccc3)ON=C2c2ncccc2C)o1` (stereo not given), the Potency entry was “inactive”. Still for that read-out and setting: for `CN(Cc1ccccc1F)C(=O)C(Cc1ccccc1)NC(=O)c1ccccc1` (stereo not given) the value was 11.2 µM (active); for `CCN(CC(=O)Nc1ccc(NC(C)=O)cc1)C(=O)C1CC(=O)N(c2ccc3c(c2)OCCO3)C1` (stereo not given), “inactive”.

As for `FC(F)(F)c1cccc(Cc2noc(CN3CCC(N4CCCCC4)CC3)n2)c1`, the Potency is 5.62 µM (active). Still for that read-out and setting: for `CC(=O)Nc1ccc(SCC(=O)NC(=O)c2ccc(Cl)cc2)cc1` the value was “inactive”; for `O=C(NCCC1=CCCCC1)C1CCN(Cc2cnn(-c3ccccc3)c2-n2cccc2)CC1`, 4.47 µM (active); for `COc1ccc(NC(=O)CCNC(=O)Cn2cnc3sc4c(c3c2=O)CCCC4)cc1OC`, “inactive”. Turning to `Cc1ccc(OCc2nnc(SC3CCc4ccccc4C3=O)n2C)cc1` (stereo not given), the Potency was 7.08 µM (active). Still for that read-out and setting: for `CC(C)N(C(=O)[C@H]1C[C@H](CC(=O)NC(C)(C)C)C(=O)N2CCc3c([nH]c4ccc(Cl)cc34)[C@]12C)C(C)C` the value was 11.2 µM (active); for `Cc1cccc(S(=O)(=O)N(C)C[C@@H]2OCc3cnnn3CCCC(=O)N([C@H](C)CO)C[C@@H]2C)c1`, “inactive”.
